A selection: hits, their analogues and other compounds. The true share with any hit is near 5.9%.
PRMT1 FP inh: PRMT1 methyltransferase inhibitors, primary screen, biochemical, fluorescence polarization; 370,000 compounds, 1.3% hits; AID 652257, 2013; recombinant PRMT1, activity-based probe fluorescence polarization; inhibition, % at 2.79 µM;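 active = inhibition above about 21% made by adding two undisclosed values, limit read from the data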
ALR H2O2 inh: inhibitors of human ALR sulfhydryl oxidase, primary screen, biochemical, H2O2 detection, HRP-luminol luminescence, single point; purified ALR, DTT oxidation; 290,000 compounds, 3.8% hits; inhibition, % (test concentration not listed); FAD-linked sulfhydryl oxidase ALR (Homo sapiens), P55789;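 active = mean replicate inhibition above about 79%, with every replicate also reaching it, limit read from the data; inconclusive = only one of the two criteria met; inactive = mean below limit and not every replicate reaching it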
Target sequence (P55789 whole entry, looked up): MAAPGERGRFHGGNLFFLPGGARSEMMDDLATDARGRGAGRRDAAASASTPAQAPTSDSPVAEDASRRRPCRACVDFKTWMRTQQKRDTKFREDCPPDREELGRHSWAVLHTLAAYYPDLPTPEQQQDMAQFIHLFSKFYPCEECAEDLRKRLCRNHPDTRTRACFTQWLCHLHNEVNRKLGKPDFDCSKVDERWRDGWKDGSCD
Rtt109 Vps75: inhibitors of C. albicans Rtt109/Vps75 HAT, primary screen, biochemical, ThioGlo CoA-SH fluorescence, plate reader; purified Rtt109/Vps75, 4 h; inhibition, % at 34.9 µM; 330,000 compounds, 0.16% hits;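 active = inhibition of at least 50% in every replicate; inconclusive = best replicate reaches 50% inhibition but some replicates fall short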
Target sequence (Q5AAJ8 whole entry, looked up): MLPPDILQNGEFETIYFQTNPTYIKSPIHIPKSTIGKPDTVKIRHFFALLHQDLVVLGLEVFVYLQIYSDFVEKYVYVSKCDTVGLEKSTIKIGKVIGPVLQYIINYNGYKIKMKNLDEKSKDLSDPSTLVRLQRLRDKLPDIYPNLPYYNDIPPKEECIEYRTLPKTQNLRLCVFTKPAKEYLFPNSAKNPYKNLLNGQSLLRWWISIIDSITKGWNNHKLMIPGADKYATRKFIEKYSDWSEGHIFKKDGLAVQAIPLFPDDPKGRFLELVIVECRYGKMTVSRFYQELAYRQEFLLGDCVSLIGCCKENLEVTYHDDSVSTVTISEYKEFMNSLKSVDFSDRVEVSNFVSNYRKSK
rCAG binder: binders of r(CAG) RNA repeats, primary screen, biochemical, fluorescence. r(CAG) RNA repeat, TO-PRO-1 dye displacement fluorescence. inhibition, % at 3 µM. 370,000 compounds, 1.3% hits;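 active = inhibition above the plate cutoff, the mean of all test compounds on that plate plus 3 SD, cut at about 35% in these data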;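 also: 0% = DMSO alone and 100% = 100 µM mitoxantrone as full dye displacement; higher means more dye released from RNA so lower well fluorescence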
ABHD5 PLIN5 PPI: ABHD5-PLIN5 interaction inhibitors, primary screen, cell lysate, split luciferase complementation, luminescence; inhibition, % at 4 µM; Perilipin-5 (Homo sapiens) + 1-acylglycerol-3-phosphate O-acyltransferase ABHD5 (Homo …; 360,000 compounds, 0.78% hits; Split G. princeps luciferase complementation, 4 h;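 active = inhibition above the mean inhibition across every tested compound plus 3 SD, cut at about 22% in these data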;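 also: 0% = DMSO only wells and the 100% control is not disclosed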
LANA-H2A inh: blockers of LANA interaction with H2A/H2B – biochemical, FP readout, HTS, primary screen; Protein LANA1 (Human herpesvirus 8 type P (isolate GK18)), Q9QR71; cell-free LANA-H2A/H2B peptide, fluorescence polarization; inhibition, % (no concentration beside the values); 320,000 compounds, 0.6% hits; AID 2629, 2010; in the data active = inhibition mostly above about 10%, no sharp cut-off; inactive = mostly below about 6.7%
rCAG binder conf: small molecules binding CAG repeat RNA – biochemical, fluorescence, confirmation | shares compounds with rCAG binder | r(CAG) RNA repeat, TO-PRO-1 dye displacement fluorescence | inhibition, % at 3 µM | 4,300 compounds, 70% hits | AID 652065, 2013;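 active = inhibition above a per-plate cutoff, the mean inhibition of sample wells plus 3 SD, cut at about 35% in these data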;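 also: loss of TO-PRO-1 fluorescence as compound displaces dye from 1x1 AA loop RNA; 0% = DMSO only wells and 100% = 100 µM mitoxantrone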
DNA CAG counter: displacement of TO-PRO-1 from CAG DNA duplex, counter-screen for rCAG RNA repeat binder project, biochemical, fluorescence, TO-PRO-1 dye, d(CAG) DNA oligo; AID 652068, 2013; 4,300 compounds, 94% hits; shares compounds with rCAG binder; d(CAG) DNA oligo TO-PRO-1 dye displacement; inhibition, % at 3 µM;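 active = inhibition above its plate's cutoff, the mean test-well inhibition plus 3 SD, cut at about 4.8% in these data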;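 also: 0% = DNA dye mix with DMSO and 100% = 100 µM mitoxantrone; hits displace the dye from DNA and so lower well fluorescence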
PRMT1 confirm: PRMT1 methyltransferase inhibitors, confirmation, biochemical, fluorescence polarization, triplicate; shares compounds with PRMT1 FP inh; recombinant His-PRMT1, activity-based probe fluorescence polarization; inhibition, % at 2.79 µM; 3,300 compounds, 42% hits;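 active = mean inhibition across replicates above the hit cutoff derived for the earlier primary screen, cut at about 22% in these data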
An asterisk follows results filed as active; ? = inconclusive; / = no result shown.

SMILES | PRMT1 FP inh | ALR H2O2 inh | Rtt109 Vps75 | rCAG binder | ABHD5 PLIN5 PPI | LANA-H2A inh | rCAG binder conf | DNA CAG counter | PRMT1 confirm
COc1ccc(/C=C/C(=O)c2ccccc2)c(OC)c1 | -1.6 | 4.1 | -5.6 | 1.7 | 1.2 | 4.0 | / | / | /
COc1cc(/C=N/n2c(-c3cc(-c4ccccc4)n[nH]3)n[nH]c2=S)ccc1OCc1ccccc1 | 26.3* | / | / | 58.1* | / | / | 55.1* | 26.0* | -0.7
COc1ccc(-n2cc(-c3ccc(OC)c(OC)c3)[nH]c2=S)cc1 | 13.2 | / | 4.5 | 4.0 | -1.5 | -3.7 | / | / | /
O=C(O)C(=Cc1ccc([N+](=O)[O-])cc1)c1ccccc1 | 0.4 | / | / | 0.7 | / | / | / | / | /
CCOC(=O)c1c(NS(=O)(=O)c2ccc(Br)cc2)sc2c1CCC2 | 26.6* | 63.3 | 13.3 | 68.2* | -10.9 | -1.0 | 79.6* | 34.2* | 13.1
CCOC(=O)c1sc(N=NC2=C(O)CCCC2=O)c(C(=O)OCC)c1C | 5.8 | -9.9 | 4.1 | 56.9* | -2.4 | -1.9 | 32.7 | 16.6* | /
COc1ccc(Br)cc1C1CC(=O)N2CN(Cc3ccccc3)CSC2=C1C#N (stereo not drawn) | 25.0* | -34.2 | 10.1 | 37.7* | -2.1 | -1.2 | 30.1 | 12.6* | 20.1
Cc1ccc(S(=O)(=O)N2[C@@H](c3ccccc3F)C(C(=O)O)=CC[C@H]2c2cccc(C)c2)cc1 | -2.4 | -0.2 | 12.6 | 25.9 | -3.7 | -0.5 | / | / | /
CCCS(=O)(=O)c1c(S(=O)(=O)CCC)c2c(N)cccn2c1C(=O)c1ccc(F)cc1 | 25.6* | -13.1 | 0.9 | 45.2* | -7.5 | 4.1 | 21.4 | 10.1* | 6.8
O=C1NC(=O)C2(CCOc3ccc(F)cc32)N1 (stereo not drawn) | 4.0 | / | / | 1.1 | / | / | / | / | /
CC(=O)N(\C=C/C=C/C=C1\Sc2ccccc2C1=O)c1ccccc1 | 46.3* | 67.1 | -3.1 | 44.6* | 14.1 | -22.3 | 14.3 | 10.8* | 26.3*
O=C(N/N=C/c1c(O)n(Cc2ccco2)c(=O)[nH]c1=O)c1ccccc1 | 33.2* | 9.5 | -1.5 | 49.9* | 5.1 | -1.9 | 29.7 | 10.7* | -0.2
Cc1oc(-c2ccccc2)cc1C(=O)NC(Cc1c[nH]c2ccccc12)C(=O)O (stereo not drawn) | 30.2* | 8.5 | 14.1 | 40.4* | 10.9 | 4.1 | 51.9* | 17.5* | 4.0
N#Cc1ccc(CC(=O)c2ccccc2)[nH]c1=O | 29.1* | / | -2.2 | 35.4* | -7.9 | / | 14.3 | 4.2 | 0.3
CCc1nnc(NC(=O)c2cc(-c3ccco3)nc3ccccc23)s1 | 25.6* | -1.9 | -7.5 | 36.3* | 0.0 | 2.7 | 23.1 | 16.2* | 11.7
Cc1ccc(S(=O)(=O)/N=C2/NC(=O)/C(=C/c3ccc(Br)o3)S2)cc1 | 56.4* | 54.1 | 40.2 | 93.5* | 7.9 | 2.0 | 83.4* | 54.1* | 15.7
CCC1CCCCN1C(=S)NC(=O)c1cccs1 (stereo not drawn) | 1.1 | / | 2.3 | 2.6 | -0.9 | / | / | / | /
Cc1ccc2nc(-c3ccccc3O)c(Nc3ccc4c(c3)OCCO4)n2c1 | 2.3 | 7.3 | -2.4 | 4.1 | -5.1 | -7.2 | / | / | /
C[C@H](O)[C@@H]1C(=O)N2CCc3c([nH]c4c(-c5ccccc5)cccc34)[C@@H]2C[C@@H]1N(C)C(=O)NC1CCCCC1 | 5.5 | / | / | 3.2 | / | / | / | / | /
O=C(CN1C(=O)/C(=C/c2ccco2)SC1=S)NC1CCS(=O)(=O)C1 (stereo not drawn) | 44.3* | -2.2 | 3.5 | 48.4* | -17.0 | -0.8 | 19.0 | 9.4* | 24.1*
CC(C)(C)c1ccc(C#C[C@@H]2C=C[C@@H](O)[C@@H](COC(=O)NCc3ccccc3)O2)cc1 | 1.7 | / | / | 2.1 | / | / | / | / | /
Cc1cc(SCC(=O)Nc2ccc3[nH]c(=O)[nH]c3c2)nc2ccccc12 | 6.6 | 27.9 | 2.0 | 4.7 | 8.8 | -3.9 | / | / | /
COc1cc2c(c3c1c(=O)c1cccc(F)c1n3C)C=CC(C)(C)O2 | 2.9 | / | / | 1.4 | / | / | / | / | /
N#Cc1c(-c2cccc(Br)c2)cc(-c2ccco2)[nH]c1=O | 33.0* | 61.5 | -0.2 | 51.3* | 8.0 | 3.7 | 44.7* | 16.3* | 10.0
COc1ccccc1/C=N/Nc1nc(C)cc(C)n1 | 2.9 | 8.1 | -6.1 | 10.3 | 6.7 | -4.9 | / | / | /
SMILES | PRMT1 FP inh | ALR H2O2 inh | Rtt109 Vps75 | rCAG binder | ABHD5 PLIN5 PPI | LANA-H2A inh | rCAG binder conf | DNA CAG counter | PRMT1 confirm
Cc1ccc(Nc2ccc(N)cc2S(=O)(=O)O)cc1 | 33.4* | 99.6* | ? | 35.6* | -6.6 | -0.8 | 26.3 | 7.2* | 8.9
C[C@@H]1C=CCCO[C@]12C(=O)N(CC1CC1)c1cccc(Br)c12 | -4.4 | / | / | -1.6 | / | / | / | / | /
O=C(Nc1ccc(Cl)c(Cl)c1)Nc1nc(-c2ccccc2)cs1 | -0.7 | 0.7 | 0.3 | 23.8 | 0.7 | 4.5 | / | / | /
C=C1CCC2C(C)(C)CCC[C@]2(C)[C@H]1CC1=C(O)C(=O)C(CO)=CC1=O (stereo partly drawn) | 79.8* | / | / | 45.0* | / | / | 32.0 | 7.3* | 76.8*
CC(=O)c1ccc(NC(=O)c2sc3nc(N4CCOCC4)c4c(c3c2N)CCCC4)cc1 | 20.2 | 0.1 | 6.9 | 4.5 | 2.3 | 8.4 | / | / | /
O=C(CN1C(=O)/C(=C/c2ccco2)SC1=S)Nc1ccc(O)c(C(=O)O)c1 | 49.7* | 18.3 | 1.1 | 88.4* | 0.0 | 3.4 | 82.0* | 47.1* | 31.2*
CCn1nc([N+](=O)[O-])c(C(C#N)c2nc3cc(C(F)(F)F)ccc3s2)c(Cl)c1=O (stereo not drawn) | 28.2* | 98.1* | 2.1 | 94.5* | 1.2 | 0.7 | 86.8* | 59.8* | 31.2*

Compound activity from PubChem BioAssay.
